Results taken from PubChem BioAssay (EPA / NIEHS).
Calls of active or inactive are those of the source. Rule for the calls: active = hit-call score of the fitted dose curve at least 0.9, where 1 is the maximum; inactive = score below 0.9.

Experiments:
[1] = read-out: Tissue Factor, F3 (gene 2152); test: BSK_CASM3C_TissueFactor: BioMAP Diversity Plus: CASM3C Assay for Tissue Factor Biomarker Activity (AID 2283052); settings: primary human coronary artery smooth muscle cells; actives raise or lower the signal;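 note: cell surface tissue factor protein level read by ELISA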
[2] = read-out: Interferon-gamma inducible Protein 10 (IP10), CXCL10 (gene 3627); test: BSK_hDFCGF_IP10: BioMAP Diversity Plus: hDFCGF Assay for Interferon-gamma inducible Protein 10 (IP10) Biomarker Activity (AID 2283053); settings: primary human foreskin fibroblasts; actives raise or lower the signal
In short: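 Human foreskin fibroblast primary cells (hDFCGF system) were dosed with chemical and assayed at 24 h; IP-10 measured by ELISA. Activity fitted bidirectionally relative to DMSO negative control as baseline.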

[3] = read-out: Urokinase-type plasminogen activator receptor (uPAR), PLAUR (gene 5329); test: BSK_CASM3C_uPAR: BioMAP Diversity Plus: CASM3C Assay for Urokinase-type plasminogen activator receptor (uPAR) Biomarker Activity (AID 2283054); settings: primary human coronary artery smooth muscle cells; actives raise or lower the signal;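 note: cell-surface uPAR protein level quantified by ELISA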
[4] = read-out: Vascular cell adhesion molecule 1 (VCAM1), VCAM1 (gene 7412); test: BSK_CASM3C_VCAM1: BioMAP Diversity Plus: CASM3C Assay for Vascular cell adhesion molecule 1 (VCAM1) Biomarker Activity (AID 2283055); settings: primary human coronary artery smooth muscle cells; actives raise or lower the signal;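 note: VCAM-1 protein level quantified by ELISA on the cells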
[5] = read-out: Collagen III, COL3A1 (gene 1281); test: BSK_hDFCGF_CollagenIII: BioMAP Diversity Plus: hDFCGF Assay for Collagen III Biomarker Activity (AID 2283056); settings: primary human foreskin fibroblasts; actives raise or lower the signal
In short: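 Human foreskin primary fibroblasts were exposed to test chemicals for 24 h, after which collagen III was quantified by ELISA. Activity was fitted bidirectionally against DMSO as negative control and baseline.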

[6] = read-out: Epidermal growth factor receptor (EGFR), EGFR (gene 1956); test: BSK_hDFCGF_EGFR: BioMAP Diversity Plus: hDFCGF Assay for Epidermal growth factor receptor (EGFR) Biomarker Activity (AID 2283057); settings: primary human foreskin fibroblasts; actives raise or lower the signal
In short: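 Primary human foreskin fibroblasts were exposed to compound for 24 h, after which cell-surface EGFR was quantified by ELISA. Activity was fitted bidirectionally against the DMSO negative control as baseline.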

[7] = read-out: Interleukin-8 (IL8), CXCL8 (gene 3576); test: BSK_hDFCGF_IL8: BioMAP Diversity Plus: hDFCGF Assay for Interleukin-8 (IL8) Biomarker Activity (AID 2283058); settings: primary human foreskin fibroblasts; actives raise or lower the signal
In short: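 hDFCGF human dermal fibroblasts; 24 h chemical exposure; IL-8 by ELISA; bidirectional curve fit vs DMSO baseline; gain or loss of signal scored.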

[8] = read-out: Macrophage colony-stimulating factor (MCSF), CSF1 (gene 1435); test: BSK_hDFCGF_MCSF: BioMAP Diversity Plus: hDFCGF Assay for Macrophage colony-stimulating factor (MCSF) Biomarker Activity (AID 2283060); settings: primary human foreskin fibroblasts; actives raise or lower the signal
In short: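 Human foreskin primary fibroblasts were treated with test chemical for 24 h, and M-CSF was then measured by ELISA. Data were fitted bidirectionally against DMSO as the negative control and activity baseline.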

[9] = BSK_hDFCGF_SRB: Viability Assessment in the BioMAP Diversity Plus: hDFCGF Assay (AID 2283061); settings: primary human foreskin fibroblasts;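 note: cells exposed to compound for 24 h before the read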
In short: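 Human foreskin primary fibroblasts were treated with compound and assessed 24 h after dosing. Total protein was measured by sulforhodamine B staining (0.1% SRB after 10% TCA fixation, 560 nm read) as a cytotoxicity marker, with bidirectional fitting against DMSO baseline.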

[10] = read-out: TIMP metallopeptidase inhibitor 1 (TIMP1), TIMP1 (gene 7076); test: BSK_hDFCGF_TIMP1: BioMAP Diversity Plus: hDFCGF Assay for TIMP metallopeptidase inhibitor 1 (TIMP1) Biomarker Activity (AID 2283062); settings: primary human foreskin fibroblasts; actives raise or lower the signal
In short: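 Primary human foreskin fibroblasts in the hDFCGF system were dosed with compound for 24 h, then TIMP-1 was measured by ELISA. Activity was fitted bidirectionally relative to DMSO control; parallel SRB staining assessed cytotoxicity.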

[11] = read-out: Monokine induced gamma interferon (MIG), CXCL9 (gene 4283); test: BSK_hDFCGF_MIG: BioMAP Diversity Plus: hDFCGF Assay for Monokine induced gamma interferon (MIG) Biomarker Activity (AID 2283063); settings: primary human foreskin fibroblasts; actives raise or lower the signal
In short: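 ELISA read-out of MIG from primary human dermal fibroblasts 24 h post-dosing. Gain or loss of signal fitted bidirectionally, DMSO as baseline.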

[12] = read-out: Matrix Metallopeptidase 1 (MMP1), MMP1 (gene 4312); test: BSK_hDFCGF_MMP1: BioMAP Diversity Plus: hDFCGF Assay for Matrix Metallopeptidase 1 (MMP1) Biomarker Activity (AID 2283064); settings: primary human foreskin fibroblasts; actives raise or lower the signal
In short: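 hDFCGF primary fibroblasts (human foreskin); chemical added; 24 h; MMP1 by ELISA; bidirectional fit vs DMSO.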

[13] = read-out: Vascular cell adhesion molecule 1 (VCAM1), VCAM1 (gene 7412); test: BSK_hDFCGF_VCAM1: BioMAP Diversity Plus: hDFCGF Assay for Vascular cell adhesion molecule 1 (VCAM1) Biomarker Activity (AID 2283065); settings: primary human foreskin fibroblasts; actives raise or lower the signal
In short: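 Primary human foreskin fibroblasts (hDFCGF system) were dosed with chemical and VCAM-1 was measured by ELISA 24 h later. Bidirectional curve fitting used DMSO as negative control and activity baseline.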

[14] = read-out: Plasminogen activator inhibitor-1 (PAI1), SERPINE1 (gene 5054); test: BSK_hDFCGF_PAI1: BioMAP Diversity Plus: hDFCGF Assay for Plasminogen activator inhibitor-1 (PAI1) Biomarker Activity (AID 2283066); settings: primary human foreskin fibroblasts; actives raise or lower the signal
In short: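 Human foreskin fibroblasts in the hDFCGF system were dosed with compound for 24 h; PAI-1 was quantified by ELISA. Bidirectional curve fitting used DMSO as negative control and baseline.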

[15] = read-out: Intercellular Adhesion Molecule 1 (ICAM1), ICAM1 (gene 3383); test: BSK_KF3CT_ICAM1: BioMAP Diversity Plus: KF3CT Assay for Intercellular Adhesion Molecule 1 (ICAM1) Biomarker Activity (AID 2283067); settings: primary human keratinocytes with fibroblasts; actives raise or lower the signal
In short: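 Human keratinocyte plus foreskin fibroblast primary co-culture was exposed to chemical for 24 h. ICAM-1 was then quantified by ELISA, and the data were fit bidirectionally against DMSO as the negative control and baseline.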

[16] = read-out: Interferon-gamma inducible Protein 10 (IP10), CXCL10 (gene 3627); test: BSK_KF3CT_IP10: BioMAP Diversity Plus: KF3CT Assay for Interferon-gamma inducible Protein 10 (IP10) Biomarker Activity (AID 2283068); settings: primary human keratinocytes with fibroblasts; actives raise or lower the signal
In short: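 ELISA read-out of IP-10 after 24 h chemical dosing of human skin primary co-culture (keratinocytes, foreskin fibroblasts). Gain or loss of signal relative to DMSO, bidirectional curve fit.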

[17] = BSK_KF3CT_SRB: Viability Assessment in the BioMAP Diversity Plus: KF3CT Assay (AID 2283069); settings: primary human keratinocytes with fibroblasts;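 note: fitted for both signal gain and loss against DMSO baseline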
In short: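 Keratinocytes co-cultured with foreskin fibroblasts (human primary); chemical added, 24 h; fix 10% TCA, stain 0.1% SRB, A560. Bidirectional fit vs DMSO.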

[18] = read-out: Interleukin-1 alpha (IL1a), IL1A (gene 3552); test: BSK_KF3CT_IL1a: BioMAP Diversity Plus: KF3CT Assay for Interleukin-1 alpha (IL1a) Biomarker Activity (AID 2283070); settings: primary human keratinocytes with fibroblasts; actives raise or lower the signal
In short: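 Chemicals were dosed onto co-cultured human keratinocytes and foreskin fibroblasts, IL-1a was quantified by ELISA at 24 h, and activity was fitted in both directions relative to DMSO controls.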

[19] = read-out: TIMP metallopeptidase inhibitor 2 (TIMP2), TIMP2 (gene 7077); test: BSK_KF3CT_TIMP2: BioMAP Diversity Plus: KF3CT Assay for TIMP metallopeptidase inhibitor 2 (TIMP2) Biomarker Activity (AID 2283071); settings: primary human keratinocytes with fibroblasts; actives raise or lower the signal
In short: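 Human primary keratinocyte/foreskin fibroblast co-culture dosed with chemical and sampled at 24 h. TIMP-2 levels quantified by ELISA; bidirectional fitting against DMSO negative control as baseline.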

[20] = BSK_hDFCGF_Proliferation: Cell Proliferation Assessment in the BioMAP Diversity Plus: hDFCGF Assay (AID 2283059); settings: primary human foreskin fibroblasts;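 note: curves fitted for both rise and fall of signal versus DMSO baseline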
In short: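 Sub-confluent human foreskin fibroblast cultures receive test chemical […]. Relative cell number is quantified by sulforhodamine B staining (0.1%, after 10% TCA fixation) at 560 nm, with bidirectional fitting referenced to DMSO.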

Measured: outcome

COc1ccc(C)cc1N
inactive: [1] | [2] | [3] | [4] | [5] | [6] | [7] | [8] | [9] | [10] | [11] | [12] | [13] | [14] | [15] | [16] | [17] | [18] | [19]

Cc1nc(C)nc(N2C[C@@H](C)N(c3ccnc([C@@H](C)O)n3)[C@@H](C)C2)n1
inactive: [1] | [2] | [3] | [4] | [5] | [6] | [7] | [8] | [9] | [10] | [11] | [12] | [13] | [14] | [15] | [16] | [17] | [18] | [19]

Cc1ccc2ncccc2c1
inactive: [1] | [2] | [3] | [4] | [5] | [6] | [7] | [8] | [9] | [10] | [11] | [12] | [13] | [14] | [15] | [16] | [17] | [18]

CCCCCCCCCCC
inactive: [1] | [2] | [3] | [4] | [5] | [6] | [7] | [8] | [9] | [10] | [11] | [12] | [13] | [14] | [15] | [16] | [17] | [18] | [19]

CC(C)c1ccc(C(=O)N=C(N)N)cc1S(C)(=O)=O
inactive: [1] | [2] | [3] | [4] | [5] | [7] | [20] | [8] | [9] | [10] | [11] | [12] | [13] | [14] | [15] | [16] | [17] | [18]

Cc1cc(NC(=O)C(=O)O)cc(C)c1Oc1ccc(O)c2c1CCC2
inactive: [1] | [2] | [3] | [4] | [5] | [6] | [7] | [8] | [9] | [10] | [11] | [12] | [13] | [14] | [15] | [16] | [17] | [18] | [19]

CCCCN(CCCC)CCCC
inactive: [1] | [2] | [3] | [4] | [5] | [6] | [7] | [8] | [9] | [10] | [11] | [12] | [13] | [14] | [15] | [16] | [17] | [18] | [19]
